The whole screen tested about 16,000 compounds, of which about 5,700 (36%) were called active. Another 24% or so got no clear call; they are omitted. Calls follow the shape of the dose curve; as a rule, active = well fitted curve in the direction sought with a large enough effect; inconclusive = small, poorly fitted or top-dose-only effect, or effect the other way; inactive = no such curve, though single readings can be large or run the other way. This is one part of the list.
The compounds below were run against Cytochrome P450 1A2 (Homo sapiens) (UniProt P05177) (assay: Cytochrome panel assay with activity outcomes). Details: recombinant CYP, pro-luciferin dealkylation, luminescence, p450-cyp1a2; series mostly up to 57.1 µM; activity, negative = inhibition: at the top concentration.
Chain of Cytochrome P450 1A2 (Homo sapiens) (P05177 whole entry, looked up): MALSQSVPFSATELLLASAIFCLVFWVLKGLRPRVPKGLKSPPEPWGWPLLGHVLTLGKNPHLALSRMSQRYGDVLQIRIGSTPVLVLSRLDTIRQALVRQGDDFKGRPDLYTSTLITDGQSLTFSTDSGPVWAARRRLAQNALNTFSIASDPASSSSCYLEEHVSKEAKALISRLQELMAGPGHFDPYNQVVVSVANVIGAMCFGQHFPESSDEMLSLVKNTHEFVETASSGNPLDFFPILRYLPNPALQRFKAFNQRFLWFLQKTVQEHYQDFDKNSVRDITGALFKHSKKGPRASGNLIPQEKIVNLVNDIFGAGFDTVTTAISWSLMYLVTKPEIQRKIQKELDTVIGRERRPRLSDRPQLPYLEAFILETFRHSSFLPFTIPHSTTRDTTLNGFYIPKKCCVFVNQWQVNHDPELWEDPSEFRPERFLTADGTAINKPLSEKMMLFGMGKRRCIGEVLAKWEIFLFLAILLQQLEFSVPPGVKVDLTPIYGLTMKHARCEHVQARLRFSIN
% is scaled to controls: 0 for no effect and ±100 for the full control effect.

AC50, active:
CCNc1ncc2nc(C)c(=O)n(C3CC3)c2n1 5.01 µM
Cc1ccc(S(=O)(=O)NCc2ccccc2)cc1 0.501 µM
CN(C)Cc1ccccc1-c1nccc(NC2CC2)n1 1.58 µM
CCOc1ccc(N2C(=O)CS/C2=N/NC(=O)COc2ccc3ccccc3c2)cc1 14.1 µM
Clc1cccc2c1CN(C1=NCCN1)C2 0.398 µM
CN(C)Cc1ccccc1-c1ccc2ncnc(NCc3ccccc3)c2c1 15.8 µM
CCN(CC)C(=O)C(=O)N/N=C/c1cccc(Br)c1 10 µM
Cc1cnc(CNc2ncnc3ccc(-c4ccccc4C)cc23)cn1 6.31 µM
COc1ccccc1OCCCOc1ccc([N+](=O)[O-])cc1Cl 2 µM
C=C(C)C1Cc2nc(N)nc(C)c2C1 (configuration not stated) 3.16 µM
O=C(c1ccco1)N(CCC(c1ccccc1)c1ccco1)Cc1ccco1 (configuration not stated) 14.1 µM
Cc1noc(C)c1-c1cc(NC2CC2)ncn1 0.316 µM
C[C@H](NC(=O)/C(C#N)=C/c1ccc(O)c(O)c1)c1ccccc1 15.8 µM
O=C1CC(c2ccc(F)cc2)Cc2nc(NCC3CCCO3)ncc21 (configuration not stated) 22.4 µM
NCCCc1ccc2oc3ccccc3c2c1 0.0316 µM

activity, negative = inhibition, inactive:
O=C(c1csnn1)N1CCC2(CC1)CCN(c1ncccn1)CC2 5.92%
O=C(Nc1ccccc1)N1CCCC2(CCN(C(=O)c3cnccn3)CC2)C1 3.93%
O=C(CN1C(=O)c2ccccc2C1=O)NCC(=O)OCC(=O)c1ccc(Br)cc1 -21.1%
CN(CCCNC(=O)c1ccc(/C=N/O)nc1)CCCN(C)Cc1ccccc1 2.39%
COc1ccc(-n2c(-c3ccccc3)nc(=S)c3c2CCCC3)cc1 -27.9%
CCOC(=O)N/N=C1/C[C@@H](O)[C@@H](O)[C@@H]2[C@@H]3C(=O)N(CC)C(=O)[C@H]3CC[C@@H]12 -5.68% [at 11.4 µM]
COc1ccc(NC(=O)C2(c3ccc(NC(=O)c4ccc(OC(C)=O)cc4)cc3)CCCC2)cc1 6.01%
CC(C)CNC(=O)O -14.2% [at 11.4 µM]
COc1cc(CNCCc2ccccc2)ccc1OCC(=O)NC(C)(C)C -16.3%
COc1cc2cc3c(N)c(C(=O)Nc4sc(C)c(C)c4C#N)sc3nc2cc1OC -27.6%
Cn1cccc1C(=O)N1CCC[C@@]2(CCN(Cc3nccs3)C2)C1 -7.87%
CC(=O)NC1=NN(c2ccccc2)C(=O)C1 -12.4%
